# Test results as given in PubChem BioAssay AID898 (University of Pittsburgh Molecular Library Screening Center, 2007).
# The whole screen tested about 140,000 compounds, of which about 220 (0.16%) were called active. Rule as the data show it: active = inhibition above about 50%; inactive = the rest. Shown is part of a subset that was picked to be rich in actives.
# Test system: YopH tyrosine phosphatase [Yersinia enterocolitica]
# Experiment: inhibition of Yersinia YopH phosphatase – biochemical, fluorescence Ex485/Em525, primary screen (AID 898)
# Details: hits give high values, concentration not given here
row,Compound,inhibition
1,CCOc1ccccc1N1CCN(C(=S)Nc2ccc(S(N)(=O)=O)cc2)CC1,-2.91% (inactive)
2,Cn1cnc(C(F)(F)F)c1-c1ccc([N+](=O)[O-])cc1,-26.6% (inactive)
3,CC(=O)Nc1ccc(S(=O)(=O)N2CCN(c3ccc([N+](=O)[O-])c(NCCN4CCOCC4)c3)CC2)cc1,-27.6% (inactive)
4,COc1ccc(C)cc1NC(=O)C(OC(=O)c1cccc(S(=O)(=O)N(C)c2ccccc2)c1)c1ccccc1 (stereo not given),-35.9% (inactive)
5,CCOC(=O)c1c(/N=C/c2cc(C)ccc2O)sc2c1CCC2,-9.28% (inactive)
6,COc1cc(/C=N/NC(=O)CCc2n[nH]c(=O)[nH]c2=O)ccc1O,-11.1% (inactive)
7,COc1ccc(N2C(=O)C(CC(=O)Nc3ccc(F)cc3)N(CCc3cccs3)C2=O)cc1 (stereo not given),-4.8% (inactive)
8,CCN(CC)S(=O)(=O)c1ccc(C)c(NC(=O)COc2ccc(Br)cc2Cl)c1,-2.1% (inactive)
9,COc1ccc(-c2cc(C(F)(F)F)nc(SCC(=O)Nc3ccc4c(c3)OCO4)n2)cc1OC,-21.2% (inactive)
10,CC(C)C(=O)Nc1ccc(C(=O)NNC(=O)c2cccs2)cc1,-18.7% (inactive)
11,O=S(=O)(ON(c1ccccc1)S(=O)(=O)c1ccccc1)c1ccccc1,-36.9% (inactive)
12,CCOC(=O)CN1C(=O)N[C@@H](c2ccc(Br)cc2)C(C(C)=O)=C1C,-19.8% (inactive)
13,COC(=O)C1=NNC2(c3ccc(C)cc3)C(=O)N(c3cccc(C)c3C)C(=O)C12 (stereo not given),-28.4% (inactive)
14,Cc1ccc(N(C(=O)C(F)(F)F)C(C(=O)NC2CCCCC2)c2ccncc2)cc1C (stereo not given),-8.07% (inactive)
15,Cc1nonc1C(=O)N/N=C/c1ccc(O)cc1,-21.7% (inactive)
16,CN(CC(=O)NCCc1ccccc1)S(=O)(=O)c1cnc[nH]1,-21% (inactive)
17,CC(=O)c1c(C)[nH]c(C(=O)OCC(=O)Nc2sc3c(c2C#N)CCCC3)c1C,-24.9% (inactive)
18,Cc1cccc(CSc2ccc(-c3cccs3)nn2)c1,-8.04% (inactive)
19,Cc1ccc(C(C[N+](=O)[O-])c2c(C)cc3ccccn23)cc1 (stereo not given),-23.1% (inactive)
20,CCOc1ccc(Oc2nc(C)cc(OC)n2)nn1,-16% (inactive)
21,Cc1cc([N+](=O)[O-])nn1CC(=O)Nc1ccc(Cc2ccncc2)cc1,-27.8% (inactive)
22,Cc1ccccc1Cn1nc(C)c(NC(=O)C(F)(F)F)c1C,-28.6% (inactive)
23,CCN1CCC2(CC1)N=C(c1ccc(F)cc1)C(=S)N2C(=O)c1ccc(C)cc1,77.9% (active)
24,O=C(COc1nc2ccccc2nc1N1CCOCC1)NCC(F)(F)F,-21.6% (inactive)
25,N#C/C(=C(/O)Cc1cccc2ccccc12)c1nc2ccccc2s1,-11% (inactive)
